The values below come from PubChem BioAssay.

The nature of experiment [1]: binders of probe aFSTL3 on microarray, primary screen, stem cell growth factor project, biochemical, small-molecule microarray, fluorescence 635/667 (AID 1064).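 Further: measures binding of the biotinylated anti-FSTL3 antibody to printed compounds.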 The conditions noted are these: higher = more signal.
The nature of experiment [2]: binders from COS7 lysate, DM2A8 probe, primary screen, torsin A project, cell lysate, small-molecule microarray, fluorescence 635/667 (AID 1065). The following applies: higher = more signal, COS7 lysate expressing mutant human TOR1A.
The nature of experiment [3]: binders of probe aFGF2 on microarray, primary screen, stem cell growth factor project, biochemical, small-molecule microarray, fluorescence 635/667 (AID 1067).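 Further: measures binding of biotinylated aFGF2 protein to printed compounds on slides; z-score merges feature fluorescence and signal-to-noise across triplicate slides.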 The following applies: higher = more signal.
Experiment [4] in a line: binders of probe aFGF10 on microarray, primary screen, stem cell growth factor project, biochemical, small-molecule microarray, fluorescence 635/667 (AID 1071).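 Further: score merges 667 nm spot intensity and signal to noise from triplicate slides.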 The following applies: higher = more signal.
For experiment [5], the target named is Neurogenic locus notch homolog protein 2 (Homo sapiens) (UniProt Q04721). Description: Notch2 binders on small-molecule microarrays, primary screen, biochemical, small-molecule microarray, 635 nm fluorescence, stem cell growth factors (AID 1073). The conditions noted are these: Notch2 binding, higher = more signal.
Neurogenic locus notch homolog protein 2 (Homo sapiens), sequence (Q04721 whole entry, looked up, canonical isoform): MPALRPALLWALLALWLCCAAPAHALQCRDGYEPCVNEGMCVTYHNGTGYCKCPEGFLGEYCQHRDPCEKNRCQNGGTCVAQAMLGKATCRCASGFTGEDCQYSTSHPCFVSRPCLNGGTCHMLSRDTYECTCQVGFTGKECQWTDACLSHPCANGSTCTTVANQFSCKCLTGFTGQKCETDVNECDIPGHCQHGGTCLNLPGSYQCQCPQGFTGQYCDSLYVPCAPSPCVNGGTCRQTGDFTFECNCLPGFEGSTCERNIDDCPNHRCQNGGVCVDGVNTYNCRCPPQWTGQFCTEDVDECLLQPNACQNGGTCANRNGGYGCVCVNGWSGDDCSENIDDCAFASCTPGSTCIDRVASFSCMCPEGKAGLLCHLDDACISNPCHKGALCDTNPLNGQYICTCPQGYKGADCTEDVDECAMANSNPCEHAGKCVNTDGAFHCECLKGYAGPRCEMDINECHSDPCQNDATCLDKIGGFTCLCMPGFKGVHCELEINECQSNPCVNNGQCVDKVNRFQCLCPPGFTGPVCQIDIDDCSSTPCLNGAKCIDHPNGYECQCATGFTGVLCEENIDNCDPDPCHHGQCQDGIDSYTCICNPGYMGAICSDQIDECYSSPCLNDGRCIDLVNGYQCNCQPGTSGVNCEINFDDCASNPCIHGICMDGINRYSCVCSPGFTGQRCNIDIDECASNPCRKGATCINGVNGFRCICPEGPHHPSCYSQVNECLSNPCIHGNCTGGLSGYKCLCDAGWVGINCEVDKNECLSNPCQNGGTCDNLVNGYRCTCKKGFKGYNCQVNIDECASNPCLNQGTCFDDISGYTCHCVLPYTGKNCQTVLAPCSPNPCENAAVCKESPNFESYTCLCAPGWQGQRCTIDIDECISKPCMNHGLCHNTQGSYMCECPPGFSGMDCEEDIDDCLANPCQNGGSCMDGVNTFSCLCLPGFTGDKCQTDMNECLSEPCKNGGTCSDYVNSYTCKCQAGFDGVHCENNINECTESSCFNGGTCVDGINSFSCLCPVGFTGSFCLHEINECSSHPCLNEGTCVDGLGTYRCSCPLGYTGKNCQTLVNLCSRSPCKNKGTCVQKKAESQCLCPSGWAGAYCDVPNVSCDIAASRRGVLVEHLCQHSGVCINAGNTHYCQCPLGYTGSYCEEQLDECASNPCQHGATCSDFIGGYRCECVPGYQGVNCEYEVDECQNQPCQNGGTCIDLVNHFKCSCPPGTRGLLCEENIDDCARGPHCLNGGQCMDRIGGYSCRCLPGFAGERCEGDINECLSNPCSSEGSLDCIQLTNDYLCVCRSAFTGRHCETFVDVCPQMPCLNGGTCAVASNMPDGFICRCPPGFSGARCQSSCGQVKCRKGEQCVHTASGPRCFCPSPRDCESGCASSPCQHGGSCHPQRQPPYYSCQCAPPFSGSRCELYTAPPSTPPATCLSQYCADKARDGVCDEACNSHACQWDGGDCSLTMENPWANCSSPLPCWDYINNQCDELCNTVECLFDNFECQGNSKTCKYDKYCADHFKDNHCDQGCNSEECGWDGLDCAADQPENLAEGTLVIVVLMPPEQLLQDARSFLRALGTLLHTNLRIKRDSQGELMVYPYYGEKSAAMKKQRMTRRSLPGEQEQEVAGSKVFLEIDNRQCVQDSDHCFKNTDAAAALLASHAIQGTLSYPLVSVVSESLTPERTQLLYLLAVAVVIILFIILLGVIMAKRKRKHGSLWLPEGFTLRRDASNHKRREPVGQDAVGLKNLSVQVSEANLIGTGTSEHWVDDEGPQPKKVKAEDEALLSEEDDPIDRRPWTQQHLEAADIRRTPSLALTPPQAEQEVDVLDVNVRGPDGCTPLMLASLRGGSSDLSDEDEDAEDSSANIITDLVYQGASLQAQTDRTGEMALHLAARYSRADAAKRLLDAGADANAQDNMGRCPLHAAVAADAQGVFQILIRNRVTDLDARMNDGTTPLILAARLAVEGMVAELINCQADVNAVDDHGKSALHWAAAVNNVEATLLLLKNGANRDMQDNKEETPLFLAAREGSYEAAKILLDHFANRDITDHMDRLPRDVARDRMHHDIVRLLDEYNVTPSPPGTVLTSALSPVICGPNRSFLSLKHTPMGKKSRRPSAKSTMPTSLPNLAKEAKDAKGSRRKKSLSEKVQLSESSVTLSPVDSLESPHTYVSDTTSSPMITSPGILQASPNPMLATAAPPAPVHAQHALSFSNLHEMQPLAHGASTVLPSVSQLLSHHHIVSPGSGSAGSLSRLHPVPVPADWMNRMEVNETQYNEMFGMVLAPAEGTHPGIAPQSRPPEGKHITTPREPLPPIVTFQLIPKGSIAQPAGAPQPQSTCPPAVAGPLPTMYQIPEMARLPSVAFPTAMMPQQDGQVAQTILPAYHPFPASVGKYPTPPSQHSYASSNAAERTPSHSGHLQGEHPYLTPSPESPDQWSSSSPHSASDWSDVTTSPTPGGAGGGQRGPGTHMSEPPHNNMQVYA
The target of experiment [6] is Pro-neuregulin-1, membrane-bound isoform (Homo sapiens) (UniProt Q02297). Put plainly: NRG1 binders on small-molecule microarrays, primary screen, psychiatric disease protein project, biochemical, small-molecule microarray, fluorescence 635/667 (AID 1075).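 Further: score combines 667 nm spot fluorescence with signal to noise.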 The following applies: NRG1 binding, 635 nm fluorescence, higher = more signal.
Pro-neuregulin-1, membrane-bound isoform (Homo sapiens), sequence (Q02297 whole entry, looked up, the tested form may be a part, canonical isoform): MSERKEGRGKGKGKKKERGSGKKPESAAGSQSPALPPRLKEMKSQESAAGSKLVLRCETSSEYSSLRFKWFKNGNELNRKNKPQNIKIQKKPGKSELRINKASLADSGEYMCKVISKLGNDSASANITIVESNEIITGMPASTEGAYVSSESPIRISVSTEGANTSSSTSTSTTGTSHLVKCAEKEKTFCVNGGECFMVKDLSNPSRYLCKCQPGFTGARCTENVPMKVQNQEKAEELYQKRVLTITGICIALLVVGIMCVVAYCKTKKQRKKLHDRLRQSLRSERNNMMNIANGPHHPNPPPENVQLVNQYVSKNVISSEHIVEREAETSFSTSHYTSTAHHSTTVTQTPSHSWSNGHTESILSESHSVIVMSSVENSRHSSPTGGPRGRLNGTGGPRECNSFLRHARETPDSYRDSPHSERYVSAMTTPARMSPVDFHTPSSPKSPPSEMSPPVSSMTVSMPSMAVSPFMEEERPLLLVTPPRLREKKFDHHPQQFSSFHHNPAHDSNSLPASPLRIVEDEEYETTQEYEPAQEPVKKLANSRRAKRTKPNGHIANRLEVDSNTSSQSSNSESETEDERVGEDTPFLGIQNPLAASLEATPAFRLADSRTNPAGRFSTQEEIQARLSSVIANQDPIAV
Experiment [7] concerns Neuregulin-1 EGF-like domain. Put plainly: binders of neuregulin-1 EGF-like domain, primary screen, biochemical, small-molecule microarray, 635 nm fluorescence (AID 1081).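 Further: binding of the protein to compounds printed on small-molecule microarray slides.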 The following applies: small-molecule microarray binding, higher = more signal.
A short description of experiment [8]: FRG1 promoter luciferase signal modulators, primary screen, FRG1 inhibition for FSHD, cell-based, C2C12 myotubes, firefly/Renilla luciferase, luminescence (AID 1084). The conditions noted are these: higher = more signal, called active from +8 up or from −8 down.
The nature of experiment [9]: binders of probe aFST on microarray, primary screen, stem cell growth factor project, biochemical, small-molecule microarray, fluorescence 635/667 (AID 1086).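 Further: score merges 667 nm fluorescence with signal-to-noise of each printed compound spot.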 The conditions noted are these: higher = more signal.
The nature of experiment [10]: binders of probe aHhip on microarray, primary screen, stem cell growth factor project, biochemical, small-molecule microarray, fluorescence 635/667 (AID 1087).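 Further: score merges spot fluorescence at 667nm with spot signal to noise ratio.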 The conditions noted are these: higher = more signal.

Activity calls are given as the source filed them.

Consider `[N-]=[N+]=Nc1ccccc1[C@H]1OC(c2ccc(OCCCO)cc2)=N[C@@]1(CCS(=O)(=O)c1ccccc1)C(=O)NCc1ccccc1`, for which the composite z-score was -0.196 in [1]; 0.144 in experiment [2]; 0.0843 in experiment [3]; 0.935 in experiment [4]; 1.66 in experiment [5]; 1.44 in experiment [6]. In addition, the composite z-score in [7] worked out at 1.34; in [9], 1.58; in [10] it was 0.258. Also, the z-score in experiment [8] was 5.01 (inactive).
As to `C=CCN1Cc2ccccc2[C@@H]2OC(c3ccc(OCCCO)cc3)=N[C@]2(CCS(=O)(=O)c2ccccc2)C1=O`, the composite z-score was 0.189 in [1]; 0.263 in experiment [2]; -0.04 in experiment [3]; 0.345 in experiment [4]; 1.55 in [5]; 0.721 in experiment [6]. Further, the composite z-score in experiment [7] was 1.24; in experiment [9] it was 0.804; in experiment [10], -0.191. For the same compound, the z-score in experiment [8] was -3.43 (inactive).
Turning to `COCCOC(=O)N1C(=O)[C@@]2(c3ccccc31)[C@H](C(N)=O)[C@H]1C(=O)O[C@H](c3ccccc3)[C@H](c3ccccc3)N1[C@@H]2c1ccc(O)cc1`, the composite z-score was 0.0458 in experiment [1]; 0.209 in experiment [2]; 0.0709 in [3]; 0.166 in experiment [4]; -0.248 in [5]; 1.32 in [6]. For the same compound, the composite z-score in experiment [7] is 1.24; in [9], -0.404; in [10] it was 0.0215. Besides, the z-score in [8] was -0.939 (inactive).
For `COc1ccc(C#Cc2ccc3c(c2)[C@]2(C(=O)N3)[C@H](c3ccc(O)cc3)N3[C@H](c4ccccc4)[C@H](c4ccccc4)OC(=O)[C@H]3[C@@H]2C(=O)N2CCc3cc(OC)c(OC)cc3C2)cc1`, the composite z-score was -0.284 in experiment [1]; 0.0877 in experiment [2]; 0.0106 in experiment [3]; 0.355 in experiment [4]; 0.84 in experiment [5]; 1.32 in experiment [6]. Further, the composite z-score in experiment [7] turned out to be 1.26; in experiment [9] it was 0.464; in experiment [10] it was 0.0505. Further, the z-score in experiment [8] was 1.46 (inactive).
For the compound `CC(C)(C)OC(=O)CC[C@]1(C(=O)NCCN2CCOCC2)COC(c2ccc(OCCCO)cc2)=N1`, the composite z-score in experiment [1] was -0.254; in experiment [2], 0.883; in [3], 0.0569; in experiment [4], 0.691; in [5] it was 0.361; in experiment [6], 1.33. In addition, the composite z-score in [7] came out at 1.41; in experiment [9], 0.519; in experiment [10] it was 0.0623. For the same compound, the z-score in experiment [8] was -0.783 (inactive).
For the compound `COCCOC(=O)N1C(=O)[C@@]2(c3cc(C#CC4(O)CCCCCC4)ccc31)[C@H](C(=O)Nc1nc3ccccc3s1)[C@H]1C(=O)O[C@H](c3ccccc3)[C@H](c3ccccc3)N1[C@@H]2c1ccccc1OCCO`, the composite z-score in [1] was 0.184; in experiment [2], 1.29; in [3], -0.0503; in experiment [4] it was 0.94; in experiment [5], 1; in experiment [6], 1.54. The values for the composite z-score in experiment [7], in experiment [9] and in [10] were 1.29, 0.461 and -0.0618, respectively. The z-score in [8] was 1.86 (inactive).
On to `COC(=O)c1c(CC[C@@H](CO)NC(=O)N[C@H](Cc2ccccc2)Cn2cc(-c3ccccn3)nn2)oc(C(C)=O)c1C(=O)OC`, for which the composite z-score in experiment [1] is -0.241; in experiment [2], 0.0467; in experiment [3] it was -0.083; in [4], 0.19; in [5] it was -0.143; in experiment [6], 0.813. In addition, the composite z-score in experiment [7] is 1.09; in experiment [9] it was -0.217; in experiment [10] it was -0.271. Also, the z-score in experiment [8] is -0.533 (inactive).
Consider `[N-]=[N+]=Nc1ccccc1C[C@@]1(C(=O)N2CCCCC2)N=C(c2ccc(OCCCO)cc2)O[C@@H]1c1ccccc1N=[N+]=[N-]`, for which the composite z-score in experiment [1] was found to be 1.23; in [2] it was 0.436; in experiment [3], 0.286; in experiment [4], 0.758; in experiment [5], 1.6; in experiment [6], 0.429. In addition, the composite z-score in experiment [7] is 1.17; in experiment [9], 1.14; in [10], -0.121. For the same compound, the z-score in [8] is -2.04 (inactive).
On to `CN1C(=O)C2C=CC(C(O)c3c(F)cccc3Cl)N(NC(=O)OC(C)(C)C)C2C1=O` (stereo not given), for which the composite z-score worked out at 0.171 in experiment [1]; 0.233 in experiment [2]; 0.0111 in experiment [3]; 1.11 in experiment [4]; 1.23 in experiment [5]; 1.49 in experiment [6]. For the same compound, the values for the composite z-score in experiment [7], in experiment [9] and in experiment [10] were 1.3, 0.888 and 0.0623, respectively. In addition, the z-score in [8] is 0.636 (inactive).
With `C=C(CCCC)/C(=C/C[C@H](OC(C)=O)c1ccc(OCCO)cc1)c1cnc2ccccc2c1`, the composite z-score in experiment [1] is -0.173; in experiment [2], 0.641; in [3], -0.115; in experiment [4], 0.372; in [5], 1.21; in experiment [6], 1.32. Also, the composite z-score is 1.18 in experiment [7], 0.703 in [9] and -0.0672 in experiment [10]. Moreover, in [8], the z-score was -0.851 (inactive).
In the case of `C#CCN(C/C=C/c1ccccc1)[C@H](CO)c1ccccc1`, the composite z-score in experiment [1] was -0.565; in experiment [2] it was 0.484; in experiment [3], -0.182; in experiment [4], -0.254; in experiment [5], 0.261; in [6] it was -0.516. In addition, the composite z-score in experiment [7] is -0.0706; in [9], 0.288; in [10], 0.0156. Also, the z-score in experiment [8] was -0.786 (inactive).
